# Reference: ChEMBL document CHEMBL3988442, “University of Dundee, Small-Polar-MMV Screening Library” (2021)
# The whole screen tested about 66,000 compounds, of which about 960 (1.5%) showed an effect of 50% or more. Only a selection was taken, and strong results are over-represented in it overall.
# Tested on: Trypanosoma brucei
# Experiment: Trypanosoma brucei 72 hour study
# Assay type: functional, organism-based
# Design: scale not given: in the data most compounds retested in dose-response had high values
Compound,"Percent Effect (30.3 µM, […]) [%]","Percent Effect (30 µM, 30.03 µM) [%]"
N#Cc1cn(C2CC2)c(=O)n(Cc2noc(-c3cccs3)n2)c1=O,18.62,–
c1ccc(-c2nc(CCNc3nnc(C4CCC4)o3)no2)cc1,99.59,–
CSCCC(NC(N)=O)C(=O)NCc1c(C)nn(-c2ccccc2)c1C (stereo unspecified),–,-20.96
Cc1nn(C)c2ncnc(N3CCC(O)(CN4CCCC4)CC3)c12,–,57.4
CN(C)c1ncc2c(O)nc(C3CCNCC3)cc2n1.Cl,-29.5,–
CCCn1cc(-c2cc(-c3c[nH]cn3)c(C#N)c(N)n2)c(C)n1,–,58.89
C/C=C(\C)CN(CCN1CCOCC1)Cc1ccco1,-0.5994,–
CCOc1ccc([C@@H]2N[C@H](c3nccs3)Cc3ccsc32)cc1OC,10.72,–
Cc1cc(C)c2cc(CNCc3ccco3)c3nn(C)c(=O)n3c2c1,8.532,–
c1ccc(-c2n[nH]c(CCNc3nnc(C4CCC4)o3)n2)cc1,99.86,–
CSc1nccc(N2CCC3(CCCN(CCc4ccccc4)C3)C2)n1 (stereo unspecified),100.6,–
CC(C)N(C)Cc1cnc2n1CCN(Cc1cccc(F)c1)C2.O=C(O)C(F)(F)F.O=C(O)C(F)(F)F,-6.591,–
CN1CCN(Cc2cnc3n2CCN(CCc2ccccc2)C3)CC1.O=C(O)C(F)(F)F.O=C(O)C(F)(F)F.O=C(O)C(F)(F)F,-12.43,–
CCN(CC1CCOC1)C(=O)c1ccc(N2CCOCC2)c(F)c1 (stereo unspecified),-9.543,–
COc1ccc(C2CN(c3nc(C)cc(C)n3)CCN2C(C)=O)cc1 (stereo unspecified),9.247,–
CCSc1cncc(N2CCC(NC(=O)C3CCCCC3)CC2)n1,77.16,–
O=C(NCCN1CCCC1)c1cc2c(s1)CCN2C(=O)c1ccccc1,-8.761,–
O=C(c1ccc(=O)[nH]c1)N1CCC(Oc2cccc(C(F)(F)F)c2)CC1,9.238,–
CN(c1ncc(C(=O)NCc2ccccc2)c(N)n1)C1CCCCC1,91.96,–

Compound,"Percent Effect (30.3 µM, […]) [%]","Percent Effect (30 µM, 30.03 µM) [%]"
c1ccc(-c2nc3c(c(NCc4n[nH]c5c4CCC5)n2)CCNC3)cc1,–,50.77
CCN1CCCc2cc(-c3cncn3C(C)CN3CCOCC3)ccc21.Cl (stereo unspecified),-9.571,–
Cc1c(Br)cc2c(c1C)OCC(N(C)C)C2=O (stereo unspecified),0.8254,–
CCN(CC)C1COc2c(cc(Br)c(C)c2Br)C1=O (stereo unspecified),52.72,–
CCC(=O)N1CCC2(CC1)CC(CC(=O)N(C)C)c1ccc(F)cc12 (stereo unspecified),-4.762,–
Cc1ccc(C)c(-n2cc(CN3CCOCC3)c(-c3ccccc3)n2)c1,5.174,–
COCCNC(=O)[C@H]1C[C@@H]2CCN(c3nncs3)C[C@H]2O1.O=C(O)C(F)(F)F,–,50.75
NC1(C(=O)NCC2CCCN(Cc3ccccc3F)C2)CCCC1 (stereo unspecified),–,-11
CN(C)CCNC(=O)C1Cc2nc(-c3ccsc3)sc2N1CC1CC1.O=C(O)C(F)(F)F (stereo unspecified),5.041,–
CNC(=O)CN1CCOCC2(C1)CN(C(=O)CC(C)C)CCO2.O=C(O)C(F)(F)F (stereo unspecified),–,-16.33
CN(C(=O)Cc1ccc(NC(=O)NC2CCC2)cc1)c1ccccc1,–,-6.814
COCCNC(=O)c1nc(-c2ccc3cc[nH]c3c2)no1,–,-23.6
CCNc1nc(-c2cccnc2)c(-c2ccnc(NS(C)(=O)=O)n2)s1,1.048,–
Cc1cc(NC2CCc3ncnn3C2)n2ncnc2n1 (stereo unspecified),–,-36.85
CNc1cc(C)nc(N2C[C@H](NC(=O)C3CCOCC3)[C@@H](C3CC3)C2)n1,–,-23.63
COc1ccc2c(c1)c(-c1nc(N(C)C)ncc1CN)cn2C,100.6,–
CC(=O)NC1CCN(c2cc(C3CCNCC3)ccn2)CC1.Cl.Cl,-5.403,–
Cc1ccc(CN2C[C@@H]3COC[C@@H](CC(=O)N4CCOCC4)[C@@H]3C2)s1.O=C(O)C(F)(F)F,–,-11.98
CN(C)C(=O)N[C@H]1CN(Cc2ccc3c(c2)OCO3)[C@@H]2CCCO[C@H]12.O=C(O)C(F)(F)F,-7.695,–

Compound,"Percent Effect (30.3 µM, […]) [%]","Percent Effect (30 µM, 30.03 µM) [%]"
COc1ccc(N2CCN(C(=O)[C@H]3[C@@H]4CNC[C@@H]43)CC2(C)C)cc1,–,-58.92
COc1ccc(CN2CCc3nnc(COCCN(C)C)n3CC2)cc1.O=C(O)C(F)(F)F.O=C(O)C(F)(F)F,-2.661,–
CCO[C@@H]1CO[C@@]2(CCN(Cc3ccc4c(c3)OCO4)C2)C1.O=C(O)C(F)(F)F,14.48,–
CN(CC(=O)NCC(F)(F)F)C(=O)c1ccc(C(=O)OC(C)(C)C)cc1,–,14.69
Cl.O=S(=O)(N1CCCC1)N1CC[C@H](c2ccccc2)[C@H]2NCCCC[C@H]21,-20.77,–
Cc1nccc(NCc2cncc3c2CCN(CC2CCOC2)C3)n1.Cl.Cl (stereo unspecified),-74.45,–
CN(C)C(=O)c1cc2c(nc1NCC1CC1)CCNCC2,-109.7,–
Cc1noc(C(C)N2CCN(CCC(=O)N3CCOCC3)CC2)n1 (stereo unspecified),–,-18.56
O=C(O)C(F)(F)F.O=C(c1ncccn1)N1C[C@H]2CCC[C@@]2(COc2ccccn2)C1,–,19.9
CC(C)Nc1oc(-c2ccc(S(=O)(=O)N(C)C)o2)nc1C#N,–,-8.182
Cl.c1cncc(CNc2cncc(C3CCCN3)n2)c1 (stereo unspecified),-3.878,–
Cc1csc(C(Cc2ccsc2)NC(=O)CN(C)Cc2ccccn2)n1.Cl (stereo unspecified),18.37,–
CS(=O)(=O)NCCCNC(=O)c1cnc(-c2ccsc2)s1,–,-7.977
Cc1nc(-c2ccc(CO)cc2)cc(C2CCNCC2)n1.Cl,-17.1,–
CS(=O)(=O)N1CCC2(CC1)CN(CC1CCOC1)c1ccccc12.O=C(O)C(F)(F)F (stereo unspecified),18.78,–
O=C(Nc1cccnc1)NC1CCN(c2ccccc2OC(F)F)C1 (stereo unspecified),–,-24.57
Cc1cnn(CCNCc2nc(CNC(=O)c3ccccc3)no2)c1,55.13,–
Cc1c(C)n(Cc2ccccn2)c2nc3c(c(N)c12)CCCC3,–,14.96
